Where “and” joins values, the source holds several entries; their conditions need not be identical. Equal values may be shown once. Calls of active or inactive are those of the source.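 Rule for the calls, unless noted: active = normalized viability below 100% at a tested concentration; inactive = the rest.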
Key:
[1] = liver-stage malaria parasite growth inhibition, primary screen, cell-based, HepG2, luciferase luminescence, HepG2 viability (AID 624349; in the data active = parasite load remaining mostly below about 12%, no sharp cut-off; inactive = mostly above about 10%;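 note: 100% = mean of DMSO negative control wells on the same plate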); settings: P. berghei liver stage in HepG2, luciferase luminescence, concentration not given here; parasite load remaining: stronger effect = lower value; viability: measured here: HepG2 viability without parasites
[2] = Cy5 fluorescence interference with SSB-bound oligo, artefact control for HCV NS3 helicase inhibitor project, biochemical, NIH Clinical Collection, E. coli SSB (AID 743268; call rule not given here)
[3] = system: Hepatitis C virus NS3 helicase; assay: HCV NS3 helicase inhibitors, primary screen, biochemical, fluorescence polarization, NIH Clinical Collection (AID 743270; call rule not given here); settings: NS3 helicase binding to Cy5-dT15 DNA, stronger effect = higher value, concentration not given here
[4] = target: Single-stranded DNA-binding protein (Escherichia coli (strain K12)) (UniProt P0AGE0); assay: E. coli SSB displacement from DNA, counter-screen for HCV NS3 helicase inhibitor project, biochemical, fluorescence polarization, NIH Clinical Collection (AID 743271; in the data active = inhibition above about 28%); settings: stronger effect = higher value, concentration not given here
[5] = fluorescence interference in NS3h assay format, artefact control for HCV NS3 helicase inhibitor project, biochemical, NIH Clinical Collection (AID 743272; call rule not given here;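 note: HCV NS3 helicase with a Cy5 labelled single stranded DNA probe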); settings: fluorescence interference counterscreen, stronger effect = lower value
[6] = target: 6-phosphogluconate dehydrogenase, decarboxylating (Homo sapiens) (UniProt P52209); assay: 6PGD enzyme inhibitors, primary screen, biochemical, human, recombinant enzyme, NADPH absorbance (AID 1159550;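 active = at least 20% inhibition of 6-phosphogluconate dehydrogenase activity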); settings: recombinant 6PGD, NADPH absorbance 341 nm; at 10 µM; stronger effect = higher value
[7] = modulation of C. elegans fzo-1 (AID 1259413; call rule not given here;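 note: fzo-1 mutant C. elegans worms in liquid wells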); settings: C. elegans fzo-1 modulator screen, mean read-out; stronger effect = higher value
[8] = sensitizers of A549 cells to miR-34 induction, primary screen, imaging, A549 dox-inducible miR-34, nuclei and caspase counts (AID 1347080;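 active = compounds whose cell count with miR-34 switched on is under 0.7 times the count with it off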); settings: A549 miR-34 inducible, Hoechst nuclei count, 48 h
[9] = survival rescue of mitochondrial mutant cells in low glucose, primary screen, MELAS cybrids, Rieske KO mouse fibroblasts, CellTiter-Glo (AID 1508586;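 active = mean z-score across replicates of 1.96 or higher in either the MELAS or the Rieske mutant cell line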;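 note: z relative to plate mean and SD of compound and empty wells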)
[10] = viability rescue of complex I mutant cybrids, primary screen, cell-based, galactose medium, ATP luminescence (AID 1645843;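 active = z-score of at least 1.8 in each of two replicates, scored against plate mean and spread of sample wells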;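 note: positive z means more ATP and so rescue of galactose-driven cybrid death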); settings: complex I mutant cybrid cells, 72 h, stronger effect = higher value
F380Y = assay: modulators of BK channel variants, profiling panel, selectivity assay, cell-based, U2OS BacMam, thallium flux, beta subunits (AID 1259406;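 active = thallium flux through the channel raised or lowered by more than 3 SD from vehicle-only wells, actives on both sides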;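 note: initial slope of Thallos dye fluorescence rise after thallium is added; log ratio against the mean of 0.3% DMSO vehicle wells on the same plate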); settings: at 30 µM
F380Y/beta2Delta = assay: as above; settings: at 30 µM
[11] = target: Calcium-activated potassium channel subunit alpha-1 (Homo sapiens) + Leucine-rich repeat-containing protein 26 (Homo sapiens) (UniProt Q12791+Q2I0M4); assay: as above; settings: F380Y/Slo1WT/gamma1, at 30 µM
R275C = assay: as above; settings: at 30 µM
R275C/beta1 = assay: as above; settings: at 30 µM
R275C/beta2Delta = assay: as above; settings: at 30 µM
[12] = target: NAD(+) hydrolase SARM1 (Homo sapiens) (UniProt Q6SZW1); assay: SARM1 TIR NADase inhibitors, cell lysate, NAD-Glo luminescence (AID 1508614;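 active = compound whose remaining NAD level is above about 45 nM, limit read from the data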;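 note: higher remaining NAD means stronger inhibition of SARM1 NADase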); settings: SAM-TIR HEK293T lysate NADase, at 1 µM, stronger effect = higher value
[13] = target: Mitogen-activated protein kinase 7 (Homo sapiens) (UniProt Q13164); assay: ERK5 transactivation activators in reporter cells, primary screen, cell-based, HTS (AID 1508626;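 active = luciferase signal above three times the same-plate solvent-only control wells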;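 note: luciferase driven by Gal4-ERK5 fusion binding five Gal4 sites before minimal TATA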); settings: HeLa Gal4-ERK5 transactivation, 18 h, at 5 µM, stronger effect = higher value
[14] = differential killing of epithelial or mesenchymal cells, primary screen, imaging, PC-3E GFP, TEM4-18 mCherry, co-culture (AID 1345086;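 active = compounds killing one labelled cell type while sparing the other, by normalised counts and ratio limits, not self-fluorescent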;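 note: cells exposed to compound for 72 h before imaging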;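 for red/green cell ratio (normalised): normalised mesenchymal count divided by normalised epithelial count so high means epithelial killing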); settings: imaging cell counts, at 1 µM
[15] = ovarian cancer cell viability with rucaparib, profiling panel, oncology-focused library, rucaparib conditional (AID 1508598); settings: patient-derived ovarian cancer cells, CellTiter-Glo viability, 144 h, stronger effect = lower value
[16] = stronger effect = lower value, cell number ratio, induced over uninduced
[17] = measured here: relative caspase fold change +Dox/-Dox
[18] = measured here: total cells with miR-34 induction, stronger effect = lower value
[19] = measured here: total cells without miR-34 induction
[20] = MELAS cybrid survival, CellTiter-Glo 48 h, stronger effect = higher value
[21] = Rieske KO mouse fibroblast survival, CellTiter-Glo 72 h

Sequence of 6-phosphogluconate dehydrogenase, decarboxylating (Homo sapiens) (P52209 whole entry, looked up): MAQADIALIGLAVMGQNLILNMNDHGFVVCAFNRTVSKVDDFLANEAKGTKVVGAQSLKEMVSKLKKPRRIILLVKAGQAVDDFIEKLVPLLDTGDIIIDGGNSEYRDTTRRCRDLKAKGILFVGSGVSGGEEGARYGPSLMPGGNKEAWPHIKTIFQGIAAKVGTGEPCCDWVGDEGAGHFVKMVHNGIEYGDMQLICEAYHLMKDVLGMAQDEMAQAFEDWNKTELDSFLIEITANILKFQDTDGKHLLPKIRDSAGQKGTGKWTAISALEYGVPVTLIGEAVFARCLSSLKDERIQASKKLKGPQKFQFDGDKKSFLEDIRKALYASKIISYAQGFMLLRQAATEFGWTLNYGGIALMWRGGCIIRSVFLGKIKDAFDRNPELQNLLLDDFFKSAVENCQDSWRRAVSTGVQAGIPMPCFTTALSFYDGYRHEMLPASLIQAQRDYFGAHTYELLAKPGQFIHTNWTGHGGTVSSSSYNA
Sequence of Mitogen-activated protein kinase 7 (Homo sapiens) (Q13164 whole entry, looked up, the tested form may be a part): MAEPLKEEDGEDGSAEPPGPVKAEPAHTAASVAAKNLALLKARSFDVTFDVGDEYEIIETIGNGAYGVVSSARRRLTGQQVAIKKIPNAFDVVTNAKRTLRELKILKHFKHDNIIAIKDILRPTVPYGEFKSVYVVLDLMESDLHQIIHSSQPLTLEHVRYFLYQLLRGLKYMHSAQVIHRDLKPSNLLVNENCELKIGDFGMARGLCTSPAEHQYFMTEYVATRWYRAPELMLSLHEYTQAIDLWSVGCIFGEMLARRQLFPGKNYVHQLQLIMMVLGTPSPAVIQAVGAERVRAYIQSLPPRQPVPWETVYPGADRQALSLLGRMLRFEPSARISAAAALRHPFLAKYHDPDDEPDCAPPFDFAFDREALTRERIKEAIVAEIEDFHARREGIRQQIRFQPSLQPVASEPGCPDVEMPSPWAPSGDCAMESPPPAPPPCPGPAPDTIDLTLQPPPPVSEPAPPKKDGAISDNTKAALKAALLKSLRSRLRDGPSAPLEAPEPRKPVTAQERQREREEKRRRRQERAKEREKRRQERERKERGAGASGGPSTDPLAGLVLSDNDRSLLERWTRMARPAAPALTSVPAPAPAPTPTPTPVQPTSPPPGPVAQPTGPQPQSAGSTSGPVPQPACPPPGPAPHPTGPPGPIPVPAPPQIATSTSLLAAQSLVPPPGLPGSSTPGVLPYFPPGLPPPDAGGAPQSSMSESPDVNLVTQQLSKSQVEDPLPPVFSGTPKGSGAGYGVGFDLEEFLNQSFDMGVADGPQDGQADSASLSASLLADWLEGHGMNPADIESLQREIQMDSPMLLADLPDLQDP
Sequence of Calcium-activated potassium channel subunit alpha-1 (Homo sapiens) + Leucine-rich repeat-containing protein 26 (Homo sapiens) (Q2I0M4 whole entry, looked up, one chain of several): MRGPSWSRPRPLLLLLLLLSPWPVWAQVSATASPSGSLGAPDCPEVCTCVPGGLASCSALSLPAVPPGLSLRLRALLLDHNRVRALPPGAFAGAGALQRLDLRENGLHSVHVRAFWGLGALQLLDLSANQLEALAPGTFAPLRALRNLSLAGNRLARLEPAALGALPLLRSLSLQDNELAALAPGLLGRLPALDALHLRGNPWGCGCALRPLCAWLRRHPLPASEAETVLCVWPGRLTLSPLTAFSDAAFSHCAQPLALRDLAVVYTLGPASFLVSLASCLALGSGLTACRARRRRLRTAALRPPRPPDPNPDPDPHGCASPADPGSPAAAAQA
Sequence of NAD(+) hydrolase SARM1 (Homo sapiens) (Q6SZW1 whole entry, looked up, the tested form may be a part): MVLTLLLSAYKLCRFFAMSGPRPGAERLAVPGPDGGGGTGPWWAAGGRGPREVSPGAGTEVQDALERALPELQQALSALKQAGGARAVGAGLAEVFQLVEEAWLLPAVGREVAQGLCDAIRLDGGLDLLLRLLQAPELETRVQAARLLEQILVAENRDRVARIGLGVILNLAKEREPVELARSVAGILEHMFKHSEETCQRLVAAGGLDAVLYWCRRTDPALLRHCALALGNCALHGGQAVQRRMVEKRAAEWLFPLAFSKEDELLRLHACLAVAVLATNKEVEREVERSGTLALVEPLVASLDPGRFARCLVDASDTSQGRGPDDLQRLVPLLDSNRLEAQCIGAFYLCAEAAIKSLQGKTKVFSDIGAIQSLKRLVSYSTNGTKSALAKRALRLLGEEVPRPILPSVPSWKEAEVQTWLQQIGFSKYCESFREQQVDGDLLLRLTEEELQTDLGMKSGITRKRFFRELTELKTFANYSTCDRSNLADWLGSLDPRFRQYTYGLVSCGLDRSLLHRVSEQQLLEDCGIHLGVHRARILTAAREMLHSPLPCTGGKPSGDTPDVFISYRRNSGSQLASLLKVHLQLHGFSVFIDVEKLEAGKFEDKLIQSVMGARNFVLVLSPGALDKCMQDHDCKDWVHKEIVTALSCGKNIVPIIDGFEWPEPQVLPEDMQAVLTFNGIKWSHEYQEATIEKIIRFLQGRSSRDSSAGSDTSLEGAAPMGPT

## CC(C)[N+]1(C)C2CCC1CC(OC(=O)C(CO)c1ccccc1)C2 (stereo unspecified)
[1]
  parasite load remaining: 58.8% (inactive) and 74.5% (inactive)
  viability: 98.1% and 77.4%
[2]
  fluorescence ratio: 1.07 (inactive)
[3]
  inhibition: -3.18% (inactive)
[4]
  inhibition: -3.53% (inactive)
[5]
  fluorescence ratio: 1.02 (inactive)
[6]
  inhibition: 11.9% (inactive)
[7]
  mean signal: 254 (inactive)
[8]; [16]
  fold change: 0.921 (inactive) and 0.934 (inactive) and 0.97 (inactive)
[8]; [17]
  fold change: 0.608 and 0.704 and 0.785
[8]; [18]
  cell count: 10300 and 7770 and 8120
[8]; [19]
  cell count: 11100 and 8310 and 8370
[9]; [20]
  z-score: 0.162 (inactive)
[9]; [21]
  z-score: -0.136
[10]
  z-score: 0.14 (inactive) and 0.88 (inactive)
F380Y
  log fold change Tl+ flux: 0.00902 (inactive)
F380Y/beta2Delta
  log fold change Tl+ flux: -0.00601 (inactive)
[11]
  log fold change Tl+ flux: 0.0518 (inactive)
R275C
  log fold change Tl+ flux: 0.0409 (inactive)
R275C/beta1
  log fold change Tl+ flux: -0.0331 (inactive)
R275C/beta2Delta
  log fold change Tl+ flux: 0.000928 (inactive)

## CCCC1O[C@@H]2C[C@H]3[C@@H]4CCC5=CC(=O)C=C[C@]5(C)[C@H]4[C@@H](O)C[C@]3(C)[C@]2(C(=O)CO)O1 (stereo partly specified)
[1]
  parasite load remaining: 14% (inactive) and 67.2% (inactive) and 78.7% (inactive)
  viability: 116% and 115% and 75.3%
[2]
  fluorescence ratio: 1.05 (inactive)
[3]
  inhibition: -1.36% (inactive)
[4]
  inhibition: 1.05% (inactive)
[5]
  fluorescence ratio: 0.99 (inactive)
[6]
  inhibition: -12.1% (inactive)
[9]; [20]
  z-score: -0.382 (inactive)
[9]; [21]
  z-score: -0.0716
[12]
  remaining NAD: 10 nM (inactive)
[13]
  luciferase signal: 96 AU (inactive)
F380Y
  log fold change Tl+ flux: 0.198 (active)
F380Y/beta2Delta
  log fold change Tl+ flux: 0.159 (active)
[11]
  log fold change Tl+ flux: 0.0553 (inactive)
R275C
  log fold change Tl+ flux: 0.0776 (inactive)
R275C/beta1
  log fold change Tl+ flux: 0.133 (active)
R275C/beta2Delta
  log fold change Tl+ flux: 0.115 (active)

## O=C(O[C@@H]1Cc2c(O)cc(O)cc2O[C@@H]1c1cc(O)c(O)c(O)c1)c1cc(O)c(O)c(O)c1
[1]
  parasite load remaining: 87.1% (inactive)
  viability: 76.9%
[2]
  fluorescence ratio: 0.63 (active)
[3]
  inhibition: -3.56% (inactive)
[4]
  inhibition: 32.2% (active)
[5]
  fluorescence ratio: 0.8 (active)
[6]
  inhibition: 15.4% (inactive)
[7]
  mean signal: 222 (inactive)
[14]; actives lie on both sides, counts scaled to control wells, 1 = unselective
  red/green cell ratio (normalised): 1.15 (inactive)
[14]; measured here: epithelial PC-3E GFP cell survival
  normalised cell number: 0.79
[14]; measured here: mesenchymal TEM4-18 mCherry cell survival
  normalised cell number: 0.91
[8]; [16]
  fold change: 0.998 (inactive)
[8]; [17]
  fold change: 0.749
[8]; [18]
  cell count: 5870
[8]; [19]
  cell count: 5880
[15]; at 0.000305 µM, OCI-C5x cells, with rucaparib 10 µM, 100% = cells with rucaparib alone
  viability: 112% (inactive)
[15]; at 0.000305 µM, OCI-C5x cells, without rucaparib
  viability: 121% (inactive)
[15]; at 0.000305 µM, OCI-P5x cells, with rucaparib 20 µM, 100% = cells with rucaparib alone
  viability: 103% (inactive)
[15]; at 0.000305 µM, OCI-P5x cells, without rucaparib
  viability: 104% (inactive)
[15]; at 0.00122 µM, OCI-C5x cells, with rucaparib 10 µM, 100% = cells with rucaparib alone
  viability: 120% (inactive)
[15]; at 0.00122 µM, OCI-C5x cells, without rucaparib
  viability: 118% (inactive)
[15]; at 0.00122 µM, OCI-P5x cells, with rucaparib 20 µM, 100% = cells with rucaparib alone
  viability: 73.5% (active)
[15]; at 0.00122 µM, OCI-P5x cells, without rucaparib
  viability: 91% (active)
[15]; at 0.00488 µM, OCI-C5x cells, with rucaparib 10 µM, 100% = cells with rucaparib alone
  viability: 123% (inactive)
[15]; at 0.00488 µM, OCI-C5x cells, without rucaparib
  viability: 116% (inactive)
[15]; at 0.00488 µM, OCI-P5x cells, with rucaparib 20 µM, 100% = cells with rucaparib alone
  viability: 90.4% (active)
[15]; at 0.00488 µM, OCI-P5x cells, without rucaparib
  viability: 107% (inactive)
[15]; at 0.0195 µM, OCI-C5x cells, with rucaparib 10 µM, 100% = cells with rucaparib alone
  viability: 104% (inactive)
[15]; at 0.0195 µM, OCI-C5x cells, without rucaparib
  viability: 117% (inactive)
[15]; at 0.0195 µM, OCI-P5x cells, with rucaparib 20 µM, 100% = cells with rucaparib alone
  viability: 82.9% (active)
[15]; at 0.0195 µM, OCI-P5x cells, without rucaparib
  viability: 100% (inactive)
[15]; at 0.0781 µM, OCI-C5x cells, with rucaparib 10 µM, 100% = cells with rucaparib alone
  viability: 118% (inactive)
[15]; at 0.0781 µM, OCI-C5x cells, without rucaparib
  viability: 119% (inactive)
[15]; at 0.0781 µM, OCI-P5x cells, with rucaparib 20 µM, 100% = cells with rucaparib alone
  viability: 96.1% (active)
[15]; at 0.0781 µM, OCI-P5x cells, without rucaparib
  viability: 106% (inactive)
[15]; at 0.313 µM, OCI-C5x cells, with rucaparib 10 µM, 100% = cells with rucaparib alone
  viability: 109% (inactive)
[15]; at 0.313 µM, OCI-C5x cells, without rucaparib
  viability: 120% (inactive)
[15]; at 0.313 µM, OCI-P5x cells, with rucaparib 20 µM, 100% = cells with rucaparib alone
  viability: 94.4% (active)
[15]; at 0.313 µM, OCI-P5x cells, without rucaparib
  viability: 110% (inactive)
[15]; at 1.25 µM, OCI-C5x cells, with rucaparib 10 µM, 100% = cells with rucaparib alone
  viability: 111% (inactive)
[15]; at 1.25 µM, OCI-C5x cells, without rucaparib
  viability: 108% (inactive)
[15]; at 1.25 µM, OCI-P5x cells, with rucaparib 20 µM, 100% = cells with rucaparib alone
  viability: 97.8% (active)
[15]; at 1.25 µM, OCI-P5x cells, without rucaparib
  viability: 104% (inactive)
[15]; at 5 µM, OCI-C5x cells, with rucaparib 10 µM, 100% = cells with rucaparib alone
  viability: 117% (inactive)
[15]; at 5 µM, OCI-C5x cells, without rucaparib
  viability: 114% (inactive)
[15]; at 5 µM, OCI-P5x cells, with rucaparib 20 µM, 100% = cells with rucaparib alone
  viability: 89.7% (active)
[15]; at 5 µM, OCI-P5x cells, without rucaparib
  viability: 92.1% (active)
[13]
  luciferase signal: 48 AU (inactive)

Reference: PubChem BioAssay
